{"source": "PubChem BioAssay", "note": "Activity calls are given as the source filed them. How the calls were made is not given here."}
{"target": "L-lactate dehydrogenase (Plasmodium falciparum (isolate CDC / Honduras)) (UniProt Q27743)", "sequence (Q27743 whole entry, looked up)": "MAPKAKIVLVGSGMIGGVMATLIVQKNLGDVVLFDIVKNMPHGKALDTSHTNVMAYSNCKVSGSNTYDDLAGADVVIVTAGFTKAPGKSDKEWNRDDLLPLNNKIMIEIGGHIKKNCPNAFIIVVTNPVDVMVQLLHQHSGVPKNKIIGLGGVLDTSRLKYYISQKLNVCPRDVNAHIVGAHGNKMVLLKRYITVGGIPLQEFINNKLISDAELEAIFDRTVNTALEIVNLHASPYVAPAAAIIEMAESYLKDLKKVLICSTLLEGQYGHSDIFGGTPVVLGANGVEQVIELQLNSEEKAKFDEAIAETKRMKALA", "experiment": "PfLDH activity inhibition – cell lysate, 3D7 strain, counter-screen for P. falciparum growth inhibition project (AID 2304);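 further: 0% = vehicle and 100% = reference inhibitor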", "conditions": "P. falciparum 3D7 crude extract, LDH APAD/NBT absorbance; at 2 µM; stronger effect = higher value"}
{"smiles": "CNc1ccc(CNCc2cccc(-c3ccc(-c4nc5c(C)cccc5[nH]4)cc3)c2)cc1", "inhibition": "-4% (inactive)"}
{"smiles": "COc1ccc(C2C(C(=O)Nc3cc(C)ccc3OC)c3ccccc3C(=O)N2C)cc1", "note": "(stereo not given)", "inhibition": "1% (inactive)"}
{"smiles": "N#Cc1ccccc1Sc1ccccc1C(=O)Nc1ccc2ccccc2n1", "inhibition": "0% (inactive)"}
{"smiles": "COc1ccc2nccc([C@@H](O)CN3CCC(NC(=O)c4ccc(Cl)c([N+](=O)[O-])c4)CC3)c2c1", "inhibition": "-1% (inactive)"}
{"smiles": "O=C(Nc1cccc(-c2cccc(-c3nc4ccc(C(F)(F)F)cc4[nH]3)c2)c1)c1ccncc1", "inhibition": "4% (inactive)"}
{"smiles": "O=C(Nc1ccccc1)c1nn(CCCN2CCC(N3CCCC3)CC2)cc1-c1ccc(Cl)c(Cl)c1", "inhibition": "-2% (inactive)"}
{"smiles": "CC(=O)NC(c1cccs1)c1cc(Cl)c2cccnc2c1O", "note": "(stereo not given)", "inhibition": "-2% (inactive)"}
{"smiles": "COc1cc(NC(=O)N2CCc3ccc(OCCN4CCCCC4)cc32)cc(C(F)(F)F)c1", "inhibition": "6% (inactive)"}
{"smiles": "Cc1cc(N[C@@H](Cc2ccccc2)C(=O)NCCOc2ccccc2)nc(NCCOc2ccccc2)n1", "inhibition": "-4% (inactive)"}
{"smiles": "Cc1nc(-c2ccc(-c3ccc(NC(=O)c4coc5ccc(N6C[C@@H](C)N(C)[C@@H](C)C6)cc45)cc3)c(C)c2)no1", "inhibition": "1% (inactive)"}
{"smiles": "N#Cc1ccc2c(c1)CCN(CCC1CCC(NC(=O)/C=C/c3cc(Br)cs3)CC1)CC2", "note": "(stereo not given)", "inhibition": "5% (inactive)"}
{"smiles": "CN1CCN(c2ccnc3ccc(NC(=O)Nc4ccccc4Br)cc23)CC1", "inhibition": "-3% (inactive)"}
{"smiles": "Cc1nc2ccc3ccc(CNc4ccc5c(c4)CN([C@H](CCC(=O)O)C(=O)O)C5=O)cc3c2c(=O)[nH]1", "inhibition": "2% (inactive)"}
{"smiles": "CCCC(=O)NC(c1ccc(C(C)C)cc1)c1ccc2cccnc2c1O", "note": "(stereo not given)", "inhibition": "0% (inactive)"}
{"smiles": "COc1ccc2nccc([C@@H](O)CN3CCC(NCCOc4cccc(F)c4F)CC3)c2c1", "inhibition": "3% (inactive)"}
{"smiles": "Cc1cc(N[C@@H](CC(C)C)C(=O)NCc2cccc(F)c2)nc(NCCc2ccc(F)cc2)n1", "inhibition": "-2% (inactive)"}
{"smiles": "COCCn1c(-c2nc(-c3ccc(F)cc3)cnc2N)nc2ccccc21", "inhibition": "-6% (inactive)"}
{"smiles": "C=CCc1cc(Br)ccc1OCCCON1C(N)=NC(N)=NC1(C)C", "inhibition": "2% (inactive)"}
{"smiles": "O=C(Nc1ccnc2ccccc12)NC1CCN(Cc2ccccc2)CC1", "inhibition": "5% (inactive)"}
{"smiles": "O=C(/C=C/c1ccc(Cl)c(Cl)c1)NC1CCC(CN2CCC(c3coc4ccccc34)CC2)CC1", "note": "(stereo not given)", "inhibition": "3% (inactive)"}
{"smiles": "Oc1cccc(Nc2nc(NCc3ccco3)c3ccccc3n2)c1", "inhibition": "0% (inactive)"}
{"smiles": "CN(C)C(=NCCCCCCN=C(/N=C(/N)Nc1ccc(Cl)cc1)N(C)C)/N=C(/N)Nc1ccc(Cl)cc1", "inhibition": "4% (inactive)"}
{"smiles": "CC1CCC2(CC1)N=C(N)N=C(N)N2OCc1ccc(Br)c2ccccc12", "note": "(stereo not given)", "inhibition": "-4% (inactive)"}
{"smiles": "O=S(=O)(NCCN1CCCC1)c1cccc(-c2cccc(CNCc3ccc(F)cc3)c2)c1", "inhibition": "4% (inactive)"}
{"smiles": "COc1ccc2nccc([C@@H](O)CN3CCC(NC(=O)/C=C/c4ccc(Cl)c(C(F)(F)F)c4)CC3)c2c1", "inhibition": "-4% (inactive)"}
{"smiles": "Clc1ccc2c(N3CCCNCC3)ccnc2c1", "inhibition": "-1% (inactive)"}
{"smiles": "c1ccc(Cn2nnnc2-c2cccc(Nc3ccnc4cc(-c5nccs5)ccc34)c2)cc1", "inhibition": "-4% (inactive)"}
{"smiles": "CC(C)Oc1cc2c(cc1NS(=O)(=O)c1ccc(-c3cccs3)cc1)CCN(C)CC2", "inhibition": "-4% (inactive)"}
{"smiles": "Cc1cc([N+](=O)[O-])ccc1N1CCN(CCCCNC(=O)c2ccc(NC(=O)c3ccc(Cl)cc3)cc2)CC1", "inhibition": "2% (inactive)"}
{"smiles": "CC1CCC(NCc2c(O)ccc3ccccc23)CC1", "note": "(stereo not given)", "inhibition": "-1% (inactive)"}
{"smiles": "CCNc1cc(C(=O)N[C@@H](Cc2cc(F)cc(F)c2)[C@H](O)CNCc2cccc(C(F)(F)F)c2)cc(N2CCCCS2(=O)=O)c1", "inhibition": "-8% (inactive)"}
{"smiles": "CCc1ccc(NC(=O)c2cccc(CN3CCCN(CC4CCCCC4)CC3)c2)cc1", "inhibition": "4% (inactive)"}
{"smiles": "CC1(C)N=C(NC(=O)Nc2ccc([N+](=O)[O-])cc2)N=C(N)N1OCc1cccc2ccccc12", "inhibition": "-3% (inactive)"}
{"smiles": "O=C(Nc1ccc(Cl)cc1)NC1CCN(CCCCCNC(=O)[C@@H]2C[C@H]2c2ccc(Cl)c(Cl)c2)CC1", "inhibition": "4% (inactive)"}
{"smiles": "O=C(NC1CCCCCC1)C1CCCN(C(=O)c2ccc(O)c(-c3ccc(Cl)c(Cl)c3)c2)C1", "note": "(stereo not given)", "inhibition": "-2% (inactive)"}
{"smiles": "O=C(Nc1ccc2c(c1)CCC2)c1nc(N2CCN(c3ccncc3)CC2)ccc1Cl", "inhibition": "-1% (inactive)"}
{"smiles": "CCNc1cc(C(=O)N[C@@H](Cc2ccccc2)[C@H](O)CNC2(Cc3cccc(Cl)c3)CCC2)cc(N2CCCCS2(=O)=O)c1", "inhibition": "1% (inactive)"}
{"smiles": "COc1ccc(-c2ccc(CNC3Cc4ccccc4C3)cc2)cc1S(=O)(=O)NCCN1CCCC1", "inhibition": "3% (inactive)"}
{"smiles": "N#Cc1ccc2c(c1)CCN(CCC1CCC(Nc3ncnc4ccccc34)CC1)C2", "note": "(stereo not given)", "inhibition": "-4% (inactive)"}
{"smiles": "Cc1[nH]c(C)c(-c2ccc(-c3ccc(Cl)cc3)nc2)c(=O)c1Cl", "inhibition": "3% (inactive)"}
